# Results reported in PubChem BioAssay (NCATS).
# Records with an inconclusive call do not appear. Unmarked numbers belong to inactive results. Calls follow the shape of the dose curve; as a rule, active = well fitted cell-killing curve with a large enough effect; inconclusive = small, poorly fitted or top-dose-only effect, or effect the other way; inactive = flat fitted curve, though single readings scatter.
# Test system: Tov112D
# Assay: Primary qHTS to identify gynecologic anti-cancer compounds using libraries of approved drugs and bioactive compounds (AID 1345084); also: nearly all actives have a fitted effect of over 55% in size
# Conditions: Gynecologic cancer cell panel viability, ATPlite luminescence, 48 h; series mostly up to 57.5 µM; activity change, negative = cytotoxicity: at the top concentration
# In short: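 Cells, 1,000 per well, plated 16 h, then exposed 48 h at 37 C to compounds. Viability by ATPlite luminescence after 15 min at room temperature.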
# % is scaled to controls: 0 for no effect and ±100 for the full control effect.
row,Compound,"activity change, negative = cytotoxicity"
1,C[C@@H]1O[C@@H](O[C@H]2[C@H](OC(=O)[C@]34CCC(C)(C)C[C@H]3C3=CCC5[C@@]6(C)CC[C@H](O[C@@H]7O[C@H](CO[C@@H]8OC[C@H](O)[C@H](O)[C@H]8O)[C@@H](O)[C@H](O)[C@H]7O)C(C)(C)C6CC[C@@]5(C)[C@]3(C)C[C@H]4O)OC[C@@H](O)[C@@H]2O)[C@H](O)[C@H](O)[C@H]1O[C@@H]1OC[C@H](O)[C@H](O[C@@H]2OC[C@@H](O)[C@H](O)[C@H]2O)[C@H]1O (some centres not stated),9.32% [at 6.55 µM]
2,COC(=O)C1=CO[C@@H](O[C@@H]2O[C@H](CO)[C@@H](O)[C@H](O)[C@H]2O)[C@@H]2[C@@H](C)[C@@H](O)C[C@H]12,-2.76% [at 38.5 µM]
3,COc1c(C(CC(C)C)OC(C)=O)ccc(Oc2c(O)cc(C)cc2/C=C/C(C)=O)c1C(=O)O (configuration not stated),-1.96% [at 25.3 µM]
4,CC1(C)CCC2(C(=O)OC3OC(COC4OC(CO)C(O)C(O)C4O)C(O)C(O)C3O)CCC3(C)C(=CCC4C5(C)CCC(O)C(C)(C(=O)O)C5CCC43C)C2C1O (configuration not stated),-1.2% [at 11.6 µM]
5,C[C@]12CCC[C@](C)(C(=O)O)C1CCC13C=C(CO)C(CCC12)C3 (some centres not stated),4.86% [at 38.5 µM]
6,COc1cc(C2Oc3c(OC)cc(CCCO[C@@H]4O[C@H](CO)[C@@H](O)[C@H](O)[C@H]4O)cc3C2CO)ccc1O (some centres not stated),0.546% [at 25.3 µM]
7,CC1(C)CC[C@]2(C(=O)O[C@@H]3O[C@H](CO)[C@@H](O)[C@H](O)[C@H]3O)CC[C@]3(C)C(=CCC4[C@@]5(C)C[C@@H](O)[C@H](O)C(CO)(CO)C5CC[C@]43C)C2[C@@H]1O (some centres not stated),-9.16% [at 25.3 µM]
8,C[C@@H]1O[C@@H](O[C@H]2[C@H](OC(C#N)c3ccc(O)cc3)O[C@H](CO)[C@@H](O)[C@@H]2O)[C@H](O)[C@H](O)[C@H]1O (some centres not stated),0.209% [at 25.3 µM]
9,C=C1CC[C@@H]2[C@](C)(CO[C@@H]3O[C@H](CO)[C@@H](O)[C@H](O)[C@H]3O)CCC[C@@]2(C)[C@@H]1CCC1=CCOC1=O,-5.2% [at 25.3 µM]
10,C=CC1(C)CC(OC(=O)C(=C)C(O)COC(C)=O)C(C(=C)C(=O)OC)C(O)C1C(=C)CO (configuration not stated),-2.56% [at 25.3 µM]
11,COC(=O)[C@@]1(O)C=CC[C@@H]2[C@@]3(C)C[C@@H](c4ccoc4)OC(=O)[C@H]3CC[C@]21C,12.7% [at 38.5 µM]
12,CC(C)(O)C1CC=C(C(=O)OCC2OC(Oc3c(O)cc(C(=O)O)cc3O)C(O)C(O)C2O)CC1 (configuration not stated),13.1% [at 25.3 µM]
13,OCCc1ccc(O[C@@H]2O[C@H](CO)[C@@H](O)[C@H](O)[C@H]2O)c(O)c1,13.2% [at 38.5 µM]
14,C[C@@H]1CC[C@]2(C)C(C[C@@H](O)[C@H](O)[C@]23CO3)[C@@]1(C)CCc1ccoc1 (some centres not stated),1.72% [at 38.5 µM]
15,COC1(CC(C)C)NC(=O)C(O)(Cc2ccccc2)NC1=O (configuration not stated),-0.893% [at 38.5 µM]
16,O=C1CC(c2ccc([N+](=O)[O-])cc2)=NN1c1ccccc1,-4.34%
17,CC(C)C(=O)c1cn(CC(=O)COc2ccc(Oc3ccccc3)cc2)c2ccc(C(=O)O)cc12,10.3%
18,NC(=O)[C@H]1CCCCc2c1[nH]c1ccc(Cl)cc21,15.1% [at 25.3 µM]
19,COC12CC3C(C(C)C1=CC(=O)O2)C(O)C(OC(C)=O)C1C(C)(C)C(OC(C)=O)CCC31C (configuration not stated),-6.81% [at 25.3 µM]
20,CC(C)C(C#N)O[C@@H]1O[C@H](CO[C@@H]2OC[C@](O)(CO)[C@H]2O)[C@@H](O)[C@H](O)[C@H]1O (some centres not stated),0.91% [at 38.5 µM]
21,O=C(CCCCc1ccc2ccccc2c1)C(F)(F)F,4.64% [at 116 µM]
22,C[C@@H]1CCC2C(C)(C)[C@H](O)CC[C@]2(C)[C@@]12Cc1c(O)cc3c(c1O2)CN(CCO)C3=O (some centres not stated),-1.62% [at 25.3 µM]
23,C[C@@H]1C(=O)O[C@H]2CC34[C@H]5C[C@@H](C(C)(C)C)C36[C@@H](OC(=O)[C@@H]6O)OC4(C(=O)O5)[C@]21O (some centres not stated),-0.571%
24,Cc1cc(O)c(C(C)C)cc1O[C@@H]1O[C@H](CO)[C@@H](O)[C@H](O)[C@H]1O,-1.5% [at 38.5 µM]
25,C=C1C[C@]23C[C@H]1CC[C@H]2[C@@]12C=C[C@H](O)[C@@](C)(C(=O)O1)[C@H]2[C@@H]3C(=O)O,0.754% [at 38.5 µM]
26,C=CC1(C)CC2=CCC3C(C)(C(=O)O)CCCC3(C)C2CC1OC(C)=O (configuration not stated),-3.15% [at 38.5 µM]
27,O=c1ccn([C@@H]2O[C@H](CO)[C@@H](O)[C@H]2O)c(=O)[nH]1,4.21%
